# Vif-APOBEC3F blk: qHTS for Inhibitors of Vif-A3F Interactions: qHTS; HeLa A3F-eYFP + Vif (tagged APOBEC3F with the HIV-1 protein that degrades it), YFP fluorescence increase; Potency, µM (titrated, usually from 46.1 µM), inactives show top-dose activity, negative = active; 390,000 tested, 0.2% active; AID 602313, 2012; further: % of control where 0% means no effect; nearly all actives have a fitted effect of over 65% in size
#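 HeLa cells stably expressing Vif plus C-terminally eYFP-tagged A3F were seeded, incubated overnight at 37 deg C, dosed with compound, incubated overnight again at 37 deg C. Yellow fluorescence (Ex 488/Em 500-530) reported blocked Vif-mediated A3F-eYFP degradation.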
# Abeta rescue: qHTS for compounds that reverse cellular toxicity of Amyloid beta (A-beta) peptide in yeast: Primary Screen; yeast expressing A-beta42, growth rescue, OD600, 48 h; response scale: 0% DMSO, 100% iron-clioquinol control; Potency, µM (titrated, usually from 46.1 µM), usual class: activators; 410,000 tested, 0.063% active; AID 1347071, 2019; further: nearly all actives have a fitted effect of over 55% in size
#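 Yeast growth medium received pinned compounds, then yeast cells expressing toxic A-beta were added; plates incubated at 30 C for 48 hr. Growth read as absorbance at 600 nm, normalized to DMSO and equimolar FeCl3 plus clioquinol controls.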
# Vif-APOBEC3G blk: qHTS for Inhibitors of Vif-A3G Interactions: qHTS. 410,000 tested, 0.076% active. Potency, µM (doses to about 46.1 µM), for inactives: top-dose activity, negative = active, hits mostly inhibitors. DNA dC->dU-editing enzyme APOBEC-3G (Homo sapiens), Q9HC16. HeLa A3G-eYFP + Vif (tagged APOBEC3G with the HIV-1 protein that degrades it), YFP fluorescence, overnight; further: on the % scale 0 is the no-effect control and ±100 the full control effect; nearly all actives have a fitted effect of over 60% in size
# Target sequence (Q9HC16 whole entry, looked up): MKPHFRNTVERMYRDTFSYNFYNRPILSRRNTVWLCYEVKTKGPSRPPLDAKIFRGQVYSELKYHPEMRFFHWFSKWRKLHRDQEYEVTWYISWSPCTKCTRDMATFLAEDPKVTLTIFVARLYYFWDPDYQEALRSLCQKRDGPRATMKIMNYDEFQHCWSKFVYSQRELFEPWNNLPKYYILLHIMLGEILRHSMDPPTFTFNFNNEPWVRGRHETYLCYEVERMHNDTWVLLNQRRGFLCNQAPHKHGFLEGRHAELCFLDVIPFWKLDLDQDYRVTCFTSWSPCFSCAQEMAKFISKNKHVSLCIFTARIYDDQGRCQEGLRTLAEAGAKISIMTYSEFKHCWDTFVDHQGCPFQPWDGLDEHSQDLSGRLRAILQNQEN
#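 Read-out is eYFP fluorescence (Ex 488/Em 500-530) from Vif-expressing HeLa A3G-eYFP cells; more signal means A3G escaped Vif-mediated degradation. Cells plated overnight, compound pinned in, incubated overnight at 37 deg C.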
# FUS suppressor: qHTS for Suppressors of FUS Proteinopathy: Primary screen using FUS-linked yeast assay; S. cerevisiae FUS-expressing, growth rescue, OD600, 24 h; Potency, µM (top dose mostly 76.6 µM), usual class: activators; 390,000 tested, 0.24% active; AID 1347120, 2019;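 further: plate controls were DMSO vehicle for no effect and reference control for full effect; nearly all actives have a fitted effect of over 55% in size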
#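 Galactose (2%) drives FUS expression in yeast precultured in raffinose; seeding density OD 0.005. Test compounds incubated 24hr at 30C and 99% humidity before absorbance at 600 nm was measured.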
# PINK1 modulator: A Quantitative High throughput Screen to Identify Chemical Modulators of PINK1 Expression. 410,000 tested, 0.2% active. PINK1 immunofluorescence, high-content cytometry, 24 h. Potency, µM (doses to about 76.6 µM), for the others: at the highest dose activation (PINK1 increase), actives largely listed as activators; active means well fitted activation curve with a large enough effect; inconclusive means small, poorly fitted or top-dose-only effect; cell line not stated here; further: % of control where 0% means no effect; nearly all actives have a fitted effect of over 65% in size
#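 A stable cell line was treated with compounds at 5 concentrations for 24 hours, with CCCP as control. PINK1 levels and mitochondrial localization were measured by immunofluorescence with mitochondrial, cell and nuclear markers after fixation, read by laser-scanning cytometry.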
# GRP78 ERSR act: qHTS for Inducers of the Endoplasmic Reticulum Stress Response (ERSR) in Human Glioma: qHTS | U87-MG GRP78 promoter luciferase reporter, 16 h | Potency, µM, without a hit: top-dose activation, hits mostly activators | 420,000 tested, 0.02% active | AID 602332, 2012; further: series mostly up to about 76 µM; % of control where 0% means no effect; nearly all actives have a fitted effect of over 35% in size
#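 ERSR induction read as luciferase luminescence (Bright-Glo, 10 min at room temperature) in stably transfected human U87-MG glioma cells exposed to compounds for 16 h, using GRP78 as sensor.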
# * hit, by the source's call; i = inactive; ? = inconclusive; . = no result given; [ ] = remark or other dose. Only some compounds are listed: those with a hit (about 0.69% of all), similar ones and a draw of the others. Unless noted, the call rests on the fitted dose curve; in most records, active means well fitted curve in the direction sought with a large enough effect; inconclusive means small, poorly fitted or top-dose-only effect, or another doubt; inactive means no such curve, though single readings can be large; an effect the other way counts as inactive or inconclusive. Potency means the concentration at half of the fitted maximal effect.
SMILES,Vif-APOBEC3F blk,Abeta rescue,Vif-APOBEC3G blk,FUS suppressor,PINK1 modulator,GRP78 ERSR act
COc1ccc(N2CCN(C(=O)c3cn(CC(C)C)c(=O)c4c3c3ccccc3n4C)CC2)cc1,1%,i,2%,?,0%,-2%
O=C(N/N=C\C=C\c1ccc([N+](=O)[O-])o1)c1cccs1,?,i,10µM*,i,0%,3%
CCc1nc2ccccc2n(CCOCCn2c(=O)c(CC)nc3ccccc32)c1=O,-7%,i,-4%,i,10µM*,-4%
COCCn1c(C)cc(C2=NNC(=Nc3ccccc3)SC2)c1C,-5%,i,3%,10µM*,5%,-8%
N#CC(C#N)=C1C=C2C=C(N3CCOCC3)CCC2CC1 (stereo not given),11µM*,i,10%,i,16µM*,1%
CC1CCCN(S(=O)(=O)c2ccc(NC(=O)CN3C(=O)NC(C)(c4ccccc4)C3=O)cc2)C1 (stereo not given),1%,i,2%,28µM*,1%,-4%
O=C(NC(=S)NCc1ccccc1)c1ccccc1,?,11µM*,-2%,i,1%,2%
Cc1oc(-c2ccccc2NC(=O)c2cccnc2)nc1CNC(=O)c1ccc(N(C)C)cc1,.,.,.,.,0%,-5%
CCc1ccc(S(=O)(=O)NCc2nc(N3CCCC3)c3cccc(C)c3n2)cc1,.,.,.,.,0%,-5%
CC(=O)N1N=C(c2ccc(Br)cc2)CC1c1ccc(Br)cc1 (stereo not given),-4%,i,1%,i,-1%,4%
CN(C)CCNc1ccc2ncn3c4ccc(O)cc4c(=O)c1c23,25µM*,i,?,.,-2%,0%
COc1ccc(/C=C/C(=O)N2CCc3c(cnc(C)c3CNS(=O)(=O)c3cccs3)C2)cc1,.,.,.,.,0%,1%
O=S(=O)(c1ccc(F)cc1)N1CN(Cc2ccco2)c2nc3ccccc3nc21,-22%,i,-17%,16µM*,.,0%
CCOc1cc(C(=O)N2CCC(CC3CC(c4ccccc4)=NO3)(C(=O)NCc3ccc(OC)cc3)CC2)cc(OCC)c1OCC (stereo not given),-2%,i,-5%,18µM*,1%,0%
O=P(O)(O)OC[C@@H](O)CO,.,.,.,.,.,-4%
CC(=O)Nc1ccc(S(=O)(=O)Nc2cc(C)cn(Cc3ccccc3)c2=O)cc1,22µM*,i,-14%,i,20%,-4%
Cc1ncc(Cc2ccccc2)c(C2CCN(S(=O)(=O)C[C@]34CC[C@H](CC3=O)C4(C)C)CC2)n1,.,.,.,.,0%,-1%
O=C(Nc1nc2ccc(S(=O)(=O)N3CCCCC3)cc2s1)c1ccncc1,.,i,1%,35µM*,1%,-5%
COc1ccc(CNC(=S)Nc2ccccc2)cc1Cl,-2%,?,-4%,i,3%,9%
Cn1nc(C(=O)NCCN2Cc3ccccc3OC(c3ccsc3)C2)c2ccccc2c1=O (stereo not given),.,.,.,.,2%,-2%
Cn1c(CCCOc2ccc(Cl)cc2Cl)nnc1SCC(=O)Nc1nccs1,-1%,i,2%,i,13µM*,0%
CCS(=O)(=O)N1Cc2ccccc2CC1C(=O)Nc1nnc(SCc2c(Cl)cccc2Cl)s1 (stereo not given),-14%,i,4%,.,0%,1%
O=C1c2ccccc2NC(c2cn[nH]c2-c2ccccc2)N1O (stereo not given),6%,i,-1%,.,1%,-2%
COc1ccc2c(c1)CCc1cnc(-n3ncc(C(=O)NCc4cc(C)no4)c3C3CC3)nc1-2,.,.,.,.,0%,4%
CC(C)(C)OC(=O)N1CCC(NC(=O)c2nc[nH]c2C(=O)NC2CCN(C(=O)OC(C)(C)C)CC2)CC1,8%,i,0%,11µM*,-1%,-4%
SMILES,Vif-APOBEC3F blk,Abeta rescue,Vif-APOBEC3G blk,FUS suppressor,PINK1 modulator,GRP78 ERSR act
O=C(Nc1ccccc1)N1CCC(c2nc(-c3ccc(S(=O)(=O)N4CCOCC4)cc3)no2)CC1,-1%,i,?,i,13µM*,-2%
COc1ccc(C=C2NC(=S)NC2=O)cc1,-9%,i,2%,i,-2%,2%
C/C(=C(\CCO)SSCC1CCCO1)N(C=O)Cc1cnc(C)nc1N (stereo not given),.,.,.,.,.,-5%
CCN(CC)c1ccc(C(=C2C=CC(=[N+](CC)CC)C=C2)c2ccc(S(=O)(=O)O)cc2S(=O)(=O)[O-])cc1,5%,i,-1%,32µM*,2%,-15%
CC(NC(=O)c1ccc2c(c1)N(Cc1ccc(Cl)cc1)C(=O)c1ccccc1S2=O)c1ccccc1 (stereo not given),2%,i,0%,25µM*,-1%,0%
Clc1ccccc1Cn1c(/C=C/c2ccco2)nc2ccccc21,?,i,10µM*,.,9%,-3%
O=C(c1cc(-c2ccccc2)nc2ccccc12)N1CCN(c2ccccc2O)CC1,-5%,i,0%,?,1%,-3%
O=C(NCc1nc2ccccc2[nH]1)C1=C[C@@H](C2CCCCC2)C[C@@H](OCc2ccc(CO)cc2)O1,-2%,i,0%,32µM*,3%,-4%
COc1ccc(-c2cc(CCCC(=O)NCCc3ccc(OC)cc3OC)no2)cc1,-3%,i,-5%,i,11µM*,-4%
CC(C)(C)n1ncc2c(=O)n(Cc3ccc(-c4ccccc4C#N)cc3)cnc21,.,.,0%,.,.,-1%
COCc1c(C(=O)NC2CCOC(C)(C)C2)cnn1-c1nccc(-c2cccs2)n1 (stereo not given),.,.,.,.,-1%,0%
COc1cc(C)c(CN2C[C@H](Sc3ccccn3)C[C@H]2C(=O)N(C)C)cc1C,.,.,.,.,0%,-2%

# Compound activity: PubChem BioAssay, National Center for Advancing Translational Sciences (NCATS)
